Data as given in PubChem BioAssay (NCI).
Compounds without any hit were thinned out: in the full panel of roughly 83,000, 20% have a hit.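 Cells were grown in 96-well plates and exposed to the test compound at a single concentration for 48 hours; results are reported as percent growth, with values below 10 considered active.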 Values without a mark were called inactive. The source made the active and inactive calls.

These compounds were tested on OVCAR-8 ovarian (assay: NCI-60 one-dose screen, 48 h (100 = growth as untreated, 0 = no growth, -100 = all killed)). Details: 10 µM unless noted.

Row | SMILES | growth
1 | Cc1ccc(-c2nc([P+](c3ccccc3)(c3ccccc3)c3ccccc3)c(N3CCOCC3)o2)cc1 | 3.78% (active)
2 | Cc1cc(N2CCCCC2)nc(N(CCNc2ccnc3cc(Cl)ccc23)Cc2ccco2)n1 | 22.3%
3 | Cc1cc(C)c(NC(=O)c2sc3nc4c(cc3c2N)CCCC4)c(C)c1 | 62.3%
4 | CCNCCCn1c2c(c3ccc([N+](=O)[O-])cc3c1=O)C(=O)c1cc(OC)cnc1-2 | -37% (active)
5 | CCCC(=O)N1CCCCC1CC (stereo not drawn) | 95.3%
6 | C#CCn1c(C)cc(C)c(C#N)c1=O | 103%
7 | Cc1cc2nc3c4cc([N+](=O)[O-])cc([N+](=O)[O-])c4n(CCN(C)C)c3nc2cc1C | 61.4%
8 | Cn1c(/C(C#N)=C/c2ccc3ccccc3c2)cc2ccccc21 | 30.3%
9 | CC(=O)O[C@H]1CC[C@]2(C)[C@H]3C(=O)C=C4[C@@H]5C[C@](C)(C(=O)N6CCCNCC6)CC[C@]5(C)CC[C@@]4(C)[C@]3(C)CC[C@H]2C1(C)C | -24.6% (active)
10 | Cc1cc(N(CCNc2ccnc3cc(Cl)ccc23)Cc2ccco2)nc(Cl)n1 | -26.6% (active)
11 | COc1ccc2c(c1)c(-c1nc(-c3cn(C)c4ncccc34)cs1)cn2CCCN1CCCCC1 | 59.6%
12 | NC(Cc1ccc(O)cc1)C(=O)N/N=C/c1ccccc1O (stereo not drawn) | 96.2%
13 | CC(=O)NC1=C(C#N)C(c2ccccc2Cl)c2c(ccc3ccccc23)O1 (stereo not drawn) | 82%
14 | COC(=O)[C@]12CC[C@@H](C)[C@H](C)[C@@H]1C1=CC[C@@H]3[C@@]4(C)C=C(O)C(=O)C(C)=C4CC[C@@]3(C)[C@]1(C)CC2 | 37.9%
15 | N#Cc1c(-c2ccc(O)cc2)c2c(N)nn(-c3ccccc3)c2[nH]c1=O | 105%
16 | CCN(CC)CCCCCNc1cc(OC(=O)c2ccccc2)cc2cccnc12 | 121%
17 | Clc1ccc(Cn2cc(-c3nc4ccc(Br)nc4n3Cc3ccc(Cl)cc3)c3cccnc32)cc1 | 77.2%
18 | Cn1c2c(Cl)c(Cl)ccc2c2c(C#N)c[nH]c(=O)c21 | 91.2%
19 | COc1ccc(C(=O)/C=C/c2cc(-c3cc(OC)c(OC)c(OC)c3)n[nH]2)cc1OC | -4.15% (active)

Row | SMILES | growth
20 | COC1=C(Br)C(=O)C(OC)=C(Br)C1=O | 105%
21 | CN(C)c1ccc(N)c2ccccc12 | 74.6%
22 | Cc1cc(C=O)c(C)c2c1[nH]c1ccccc12 | 93%
23 | N#CC1=C(N)Oc2c(sc3c(F)cccc23)C1c1ccc(Cl)cc1 (stereo not drawn) | 42.8%
24 | COc1ccc(C2C(C#N)=C(N)Oc3c2sc2c(F)cccc32)cc1 (stereo not drawn) | 25.9%
25 | C=COCCCCCCCCCCCCCCCCCC | 96.5%
26 | O=C1C=Cc2ncccc2C1=O | 87.8%
27 | O=C1c2ccccc2C(=Cc2ccccc2)c2ccccc21 | 21.6%
28 | CN(C)c1ccc(C(=O)c2ccc(N(C)C)c(N)c2)cc1N | 41.6%
29 | O=C1c2cccc3cccc(c23)C(=O)N1CC#Cc1ccc2c3c(cccc13)C(=O)N(CCN1CCNCC1)C2=O | 93.9%
30 | C=C1CC[C@@H](C(=O)OC)Cc2nc(C)ccc21 | 102%
31 | N#C/C(=C\c1ccc(-c2ccccc2)o1)c1nc(-c2ccco2)cs1 | 96.9%
32 | O=C(/C=C\c1ccc2c(c1)OCO2)/C=C/c1ccc2c(c1)OCO2 | 101%
33 | Cc1ccc(-c2nc3ccc(Cl)cc3c(=O)n2N2C(=O)CSC2c2ccccc2Cl)cc1 (stereo not drawn) | 27.3%
34 | CC(=O)OC[C@]12CC[C@@H](/C(C)=N/O)[C@@H]1[C@H]1CC[C@@H]3[C@@]4(C)CCCNC(C)(C)[C@@H]4CC[C@@]3(C)[C@]1(C)CC2 | 73.3%
35 | C=C1C(=O)O[C@H]2[C@H]1CC/C(COC(=O)NCc1c[nH]c3ccccc13)=C\CC[C@@]1(C)O[C@@H]21 | 39.4%
36 | O=C1c2cccc3cccc(c23)C(=O)N1CC#Cc1ccc2c3c(cccc13)C(=O)N(CCO)C2=O | 86.5%
37 | Cc1cc(N2CCOCC2)nc(N(CCCNc2ccnc3cc(Cl)ccc23)Cc2ccco2)n1 | 46.3%
38 | Cn1c2ccccc2c2c3c(c4c5cccnc5[nH]c4c21)C(=O)N(O)C3=O | 45.5%
